Numbering of substitutions follows the chain as printed.

Common to all, as to experiment: PBM; 200 nM protein, PBS
Common to all, as to conditions: dsDNA, one strand shown

For assay [1], the target named is NKX2-5 (Homo sapiens, UniProt P52952 125-210, R139K).
For assay [2], the target named is T1, NKX2-6 (Homo sapiens, UniProt A6NCS4 118-204).
T1 sequence: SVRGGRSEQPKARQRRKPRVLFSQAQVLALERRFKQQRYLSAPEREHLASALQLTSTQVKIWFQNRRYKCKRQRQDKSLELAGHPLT

Assay [3] deals with T2, NKX2-6 (Homo sapiens, UniProt A6NCS4 118-204, F151L).
T2 sequence: T1 sequence with F34L

Assay [4] has as its target NKX2-5 (Homo sapiens, UniProt P52952 125-210).
The target of assay [5] is ALX1 (Homo sapiens, UniProt Q15699 118-204, L144V).
ALX1 (Homo sapiens, UniProt Q15699 118-204, L144V), sequence (Q15699 118-204 L144V): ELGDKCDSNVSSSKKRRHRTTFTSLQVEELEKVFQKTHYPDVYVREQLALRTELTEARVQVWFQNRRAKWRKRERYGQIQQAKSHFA
The target in assay [6] is ALX1 (Homo sapiens, UniProt Q15699 118-204, L144R).
ALX1 (Homo sapiens, UniProt Q15699 118-204, L144R), sequence (Q15699 118-204 L144R): as the sequence (Q15699 118-204 L144V) above, with V27R counted along it
Assay [7] addresses ALX1 (Homo sapiens, UniProt Q15699 118-204).
Assay [8] addresses MSX2 (Homo sapiens, UniProt P35548 130-214, R199I).
The target of assay [9] is ALX3 (Homo sapiens, UniProt O95076 139-225, N203Q).
ALX3 (Homo sapiens, UniProt O95076 139-225, N203Q), sequence (O95076 139-225 N203Q): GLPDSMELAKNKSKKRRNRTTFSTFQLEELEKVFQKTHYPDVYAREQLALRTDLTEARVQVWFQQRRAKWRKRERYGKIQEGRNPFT
For assay [10], the target named is MSX2 (Homo sapiens, UniProt P35548 130-214).
MSX2 (Homo sapiens, UniProt P35548 130-214), sequence (P35548 130-214): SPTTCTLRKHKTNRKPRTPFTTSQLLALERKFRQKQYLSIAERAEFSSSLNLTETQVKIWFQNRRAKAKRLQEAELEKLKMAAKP
For assay [11], the target named is ALX3 (Homo sapiens, UniProt O95076 139-225).
ALX3 (Homo sapiens, UniProt O95076 139-225), sequence (O95076 139-225): as the sequence (O95076 139-225 N203Q) above, with Q65N counted along it
Assay [12] has as its target ALX3 (Homo sapiens, UniProt O95076 139-225, L168Q).
For assay [13], the target named is ALX3 (Homo sapiens, UniProt O95076 139-225, L168V).
ALX3 (Homo sapiens, UniProt O95076 139-225, L168V), sequence (O95076 139-225 L168V): as the sequence (O95076 139-225 N203Q) above, with L30V, Q65N counted along it
Assay [14] addresses MSX2 (Homo sapiens, UniProt P35548 130-214, F161Y).
The target in assay [15] is ALX3 (Homo sapiens, UniProt O95076 139-225, N203S).
ALX3 (Homo sapiens, UniProt O95076 139-225, N203S), sequence (O95076 139-225 N203S): as the sequence (O95076 139-225 N203Q) above, with Q65S counted along it
For assay [16], the target named is T3, NKX2-6 (Homo sapiens, UniProt A6NCS4 118-204, R150C).
T3 sequence: T1 sequence with R33C

For assay [17], the target named is NKX3-2 (Homo sapiens, UniProt P78367 192-278, P234S).
NKX3-2 (Homo sapiens, UniProt P78367 192-278, P234S), sequence (P78367 192-278 P234S): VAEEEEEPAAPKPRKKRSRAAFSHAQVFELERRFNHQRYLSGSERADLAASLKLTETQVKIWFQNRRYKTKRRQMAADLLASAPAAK
In assay [18] the target is NKX3-2 (Homo sapiens, UniProt P78367 192-278).
NKX3-2 (Homo sapiens, UniProt P78367 192-278), sequence (P78367 192-278): as the sequence (P78367 192-278 P234S) above, with S43P counted along it
Assay [19] deals with HOXD13 (Homo sapiens, UniProt P35453 263-343, T313R).
HOXD13 (Homo sapiens, UniProt P35453 263-343, T313R), sequence (P35453 263-343 T313R): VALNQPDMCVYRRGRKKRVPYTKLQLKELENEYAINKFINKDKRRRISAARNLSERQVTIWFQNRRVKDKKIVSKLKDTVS
For a further assay, the target named is PITX2 (Homo sapiens, UniProt Q99697 72-157).
The target in assay [20] is HOXD13 (Homo sapiens, UniProt P35453 263-343).
HOXD13 (Homo sapiens, UniProt P35453 263-343), sequence (P35453 263-343): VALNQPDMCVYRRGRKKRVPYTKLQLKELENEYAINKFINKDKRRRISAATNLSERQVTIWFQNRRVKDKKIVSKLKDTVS
Assay [21] deals with HOXD13 (Homo sapiens, UniProt P35453 263-343, T313A).
HOXD13 (Homo sapiens, UniProt P35453 263-343, T313A), sequence (P35453 263-343 T313A): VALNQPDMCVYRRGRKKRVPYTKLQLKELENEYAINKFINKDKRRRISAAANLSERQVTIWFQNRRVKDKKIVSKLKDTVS

NKX2-5 (Homo sapiens, UniProt P52952 125-210), sequence (P52952 125-210): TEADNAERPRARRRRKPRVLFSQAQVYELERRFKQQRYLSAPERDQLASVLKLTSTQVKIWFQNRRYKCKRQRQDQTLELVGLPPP
NKX2-5 (Homo sapiens, UniProt P52952 125-210, R139K), sequence (P52952 125-210 R139K): as the sequence (P52952 125-210) above, with R15K counted along it
MSX2 (Homo sapiens, UniProt P35548 130-214, F161Y), sequence (P35548 130-214 F161Y): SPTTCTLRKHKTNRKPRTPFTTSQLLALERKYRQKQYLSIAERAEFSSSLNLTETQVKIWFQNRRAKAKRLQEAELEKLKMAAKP
MSX2 (Homo sapiens, UniProt P35548 130-214, R199I), sequence (P35548 130-214 R199I): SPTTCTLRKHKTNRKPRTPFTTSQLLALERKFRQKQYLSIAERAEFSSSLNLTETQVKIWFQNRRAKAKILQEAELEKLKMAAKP
ALX3 (Homo sapiens, UniProt O95076 139-225, L168Q), sequence (O95076 139-225 L168Q): as the sequence (O95076 139-225 N203Q) above, with L30Q, Q65N counted along it
ALX1 (Homo sapiens, UniProt Q15699 118-204), sequence (Q15699 118-204): as the sequence (Q15699 118-204 L144V) above, with V27L counted along it

In the case of CCAGCAGC, the binding signal is 8.8 upbm affinity estimate (log intensity, higher = more binding, comparable within an allelic series) with NKX2-5 [1]; 9.28 upbm affinity estimate (log intensity, higher = more binding, comparable within an allelic series) with NKX2-6 [2]; 9.29 upbm affinity estimate (log intensity, higher = more binding, comparable within an allelic series) in the assay with NKX2-6 [3]; 8.73 upbm affinity estimate (log intensity, higher = more binding, comparable within an allelic series) with NKX2-5 [4].

With CCAGCAGG, the binding signal with NKX2-5 [1] was 8.6 upbm affinity estimate (log intensity, higher = more binding, comparable within an allelic series); with ALX1 [5], 6.58 upbm affinity estimate (log intensity, higher = more binding, comparable within an allelic series); with ALX1 [6], 6.51 upbm affinity estimate (log intensity, higher = more binding, comparable within an allelic series); in the assay with ALX1 [7], 6.53 upbm affinity estimate (log intensity, higher = more binding, comparable within an allelic series); with NKX2-5 [4] it was 8.77 upbm affinity estimate (log intensity, higher = more binding, comparable within an allelic series).

With CCGACGCA, the binding signal with NKX2-5 [1] is 8.78 upbm affinity estimate (log intensity, higher = more binding, comparable within an allelic series); with MSX2 [8] it was 9.38 upbm affinity estimate (log intensity, higher = more binding, comparable within an allelic series); with ALX3 [9], 7.72 upbm affinity estimate (log intensity, higher = more binding, comparable within an allelic series); with MSX2 [10], 9.17 upbm affinity estimate (log intensity, higher = more binding, comparable within an allelic series); with ALX3 [11], 7.54 upbm affinity estimate (log intensity, higher = more binding, comparable within an allelic series); with ALX3 [12], 7.69 upbm affinity estimate (log intensity, higher = more binding, comparable within an allelic series). Also, the binding signal with ALX3 [13] is 7.71 upbm affinity estimate (log intensity, higher = more binding, comparable within an allelic series); with MSX2 [14] it was 9.25 upbm affinity estimate (log intensity, higher = more binding, comparable within an allelic series); with ALX3 [15], 7.75 upbm affinity estimate (log intensity, higher = more binding, comparable within an allelic series); in the assay with NKX2-5 [4], 8.7 upbm affinity estimate (log intensity, higher = more binding, comparable within an allelic series).

Regarding CGTCGGTC, the binding signal is 8.88 upbm affinity estimate (log intensity, higher = more binding, comparable within an allelic series) with NKX2-5 [1]; 9.56 upbm affinity estimate (log intensity, higher = more binding, comparable within an allelic series) with NKX2-6 [16]; 9.23 upbm affinity estimate (log intensity, higher = more binding, comparable within an allelic series) with NKX2-6 [2]; 9.36 upbm affinity estimate (log intensity, higher = more binding, comparable within an allelic series) with NKX2-6 [3]; 8.91 upbm affinity estimate (log intensity, higher = more binding, comparable within an allelic series) with NKX2-5 [4].

Take CACTTAGG: the binding signal with NKX2-5 [1] was 12.6 upbm affinity estimate (log intensity, higher = more binding, comparable within an allelic series); with NKX2-6 [16], 11.7 upbm affinity estimate (log intensity, higher = more binding, comparable within an allelic series); with NKX2-6 [2], 13.5 upbm affinity estimate (log intensity, higher = more binding, comparable within an allelic series); with NKX2-6 [3] it was 10.8 upbm affinity estimate (log intensity, higher = more binding, comparable within an allelic series); with NKX3-2 [17], 12.9 upbm affinity estimate (log intensity, higher = more binding, comparable within an allelic series); with NKX2-5 [4] it was 12.5 upbm affinity estimate (log intensity, higher = more binding, comparable within an allelic series). Also, the binding signal in the assay with NKX3-2 [18] is 13 upbm affinity estimate (log intensity, higher = more binding, comparable within an allelic series).

Take ACTAAGTG: the binding signal with NKX2-5 [1] is 12.3 upbm affinity estimate (log intensity, higher = more binding, comparable within an allelic series); with NKX2-6 [16], 11.6 upbm affinity estimate (log intensity, higher = more binding, comparable within an allelic series); with NKX2-6 [2] it was 13.3 upbm affinity estimate (log intensity, higher = more binding, comparable within an allelic series); in the assay with NKX2-6 [3], 10.6 upbm affinity estimate (log intensity, higher = more binding, comparable within an allelic series); in the assay with NKX3-2 [17], 12.9 upbm affinity estimate (log intensity, higher = more binding, comparable within an allelic series); with NKX2-5 [4], 12.3 upbm affinity estimate (log intensity, higher = more binding, comparable within an allelic series). Further, the binding signal in the assay with NKX3-2 [18] is 12.9 upbm affinity estimate (log intensity, higher = more binding, comparable within an allelic series).

As to CGACTGGC, the binding signal was 8.66 upbm affinity estimate (log intensity, higher = more binding, comparable within an allelic series) in the assay with NKX2-5 [1]; 9.39 upbm affinity estimate (log intensity, higher = more binding, comparable within an allelic series) with NKX2-6 [16]; 8.72 upbm affinity estimate (log intensity, higher = more binding, comparable within an allelic series) in the assay with NKX2-5 [4].

As to CGGTGGAG, the binding signal was 8.95 upbm affinity estimate (log intensity, higher = more binding, comparable within an allelic series) with NKX2-5 [1]; 9.59 upbm affinity estimate (log intensity, higher = more binding, comparable within an allelic series) with HOXD13 [19]; 8.06 upbm affinity estimate (log intensity, higher = more binding, comparable within an allelic series) with PITX2; 9.6 upbm affinity estimate (log intensity, higher = more binding, comparable within an allelic series) with HOXD13 [20]; 9.64 upbm affinity estimate (log intensity, higher = more binding, comparable within an allelic series) in the assay with HOXD13 [21]; 9.08 upbm affinity estimate (log intensity, higher = more binding, comparable within an allelic series) with NKX2-5 [4].

Regarding AAGTGGCG, the binding signal with NKX2-5 [1] was 12.2 upbm affinity estimate (log intensity, higher = more binding, comparable within an allelic series); in the assay with NKX2-6 [16], 11.6 upbm affinity estimate (log intensity, higher = more binding, comparable within an allelic series); in the assay with NKX3-2 [17], 12.7 upbm affinity estimate (log intensity, higher = more binding, comparable within an allelic series); with NKX2-5 [4], 12.2 upbm affinity estimate (log intensity, higher = more binding, comparable within an allelic series); with NKX3-2 [18], 12.8 upbm affinity estimate (log intensity, higher = more binding, comparable within an allelic series).

Regarding CCTCCGGA, the binding signal with NKX2-5 [1] is 8.88 upbm affinity estimate (log intensity, higher = more binding, comparable within an allelic series); with NKX2-6 [16], 9.54 upbm affinity estimate (log intensity, higher = more binding, comparable within an allelic series); in the assay with NKX2-5 [4] it was 8.86 upbm affinity estimate (log intensity, higher = more binding, comparable within an allelic series).

Take GCGGCCAC: the binding signal with NKX2-5 [1] is 8.75 upbm affinity estimate (log intensity, higher = more binding, comparable within an allelic series); with NKX2-6 [16], 9.34 upbm affinity estimate (log intensity, higher = more binding, comparable within an allelic series); in the assay with NKX2-5 [4], 8.78 upbm affinity estimate (log intensity, higher = more binding, comparable within an allelic series).

With CAAGTGGG, the binding signal with NKX2-5 [1] was 12.3 upbm affinity estimate (log intensity, higher = more binding, comparable within an allelic series); with NKX2-6 [16] it was 11.7 upbm affinity estimate (log intensity, higher = more binding, comparable within an allelic series); with NKX2-5 [4] it was 12.3 upbm affinity estimate (log intensity, higher = more binding, comparable within an allelic series).

Turning to ACAATTAC, the binding signal was 10.9 upbm affinity estimate (log intensity, higher = more binding, comparable within an allelic series) with NKX2-5 [1]; 12.3 upbm affinity estimate (log intensity, higher = more binding, comparable within an allelic series) in the assay with MSX2 [8]; 13.5 upbm affinity estimate (log intensity, higher = more binding, comparable within an allelic series) in the assay with MSX2 [10]; 13.2 upbm affinity estimate (log intensity, higher = more binding, comparable within an allelic series) with MSX2 [14]; 11 upbm affinity estimate (log intensity, higher = more binding, comparable within an allelic series) with NKX2-5 [4].

Source of the values: PMC11006913.
